Most compounds without a hit are left out; they make up all but 0.45% or so of the library.
MLL CXXC-DNA inh = blocks binding of human MLL CXXC domain to DNA; 0.037% of 290,000 active; MLL-CXXC / FITC-HOXA9 DNA fluorescence polarization; Potency, µM (doses to about 115 µM), for the others: at the top dose activity change, negative = inhibition, actives largely listed as inhibitors; AID 2662; active = well fitted inhibition curve with a large enough effect in the polarisation, with a control signal flat, not every such curve was filed as active; inconclusive = small, poorly fitted or top-dose-only effect, or effect the other way, or a change in a side signal; inactive = no such curve, though single readings can be large or run the other way; the % refers to the polarisation; also: potency is read from the fitted curve at half-maximal effect
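Steps: dispense CXXC domain solution (7 uM) → pin compounds or unlabeled HOX-A9 DNA control → 5 min ambient → add FLSN-HOX-A9 solution (50 nM) → spin → 30 min ambient → fluorescence polarization. Tris pH 7.5/NaCl/DTT/BSA buffer.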
Menin-MLL FL inh = menin-MLL binding inhibition, fluorescein peptide | Fluorescence polarization, fluorescein-MLL peptide displacement from menin | FP activity change, % at 61.4 µM | 290,000 tested, under 10 active | AID 1766; active = well fitted curve in the direction sought with a large enough effect in the polarisation, not every such curve was filed as active; inconclusive = small, poorly fitted or top-dose-only effect, or effect the other way, or a change in a side signal; inactive = no such curve, though single readings can be large or run the other way; the % refers to the polarisation; also: % of control where 0% means no effect
GAA glycogen = alters human alpha-glucosidase cleavage of glycogen. AID 2100. Potency, µM (doses to about 76.4 µM), inactives show top-dose activity change, negative = inhibition, usual class: inhibitors. recombinant GAA, glycogen substrate, Amplex Red glucose oxidase fluorescence. P10253. 0.38% of 300,000 active;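 also: potency is read from the fitted curve at half-maximal effect; 0% = full enzyme reaction and -100% = no-enzyme basal signal; the screen sought inhibitors and activators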
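Recombinant enzyme (4 nM final) with compounds titrated up to 77 uM and bovine liver glycogen (30 ug) in citrate pH 5.0, 0.01% Tween-20, 37 C 40 min. Released glucose detected by Amplex Red/glucose oxidase (Ex 573/Em 610); AC50 from Hill fits.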
Menin MLL FP TR = inhibitors of human menin-MLL interaction, mutant MLL peptide | O00255 | Menin + Texas Red MLL mutant peptide, fluorescence polarization | AID 1768 | 0.23% of 270,000 active | Potency, µM (highest dose often 61.6 µM), for the others: at the highest dose FP activity change, negative = inhibition, hits mostly inhibitors; active = well fitted inhibition curve with a large enough effect in the polarisation, with a control signal flat, not every such curve was filed as active; inconclusive = small, poorly fitted or top-dose-only effect, or effect the other way, or a change in a side signal; inactive = no such curve, though single readings can be large or run the other way; the % refers to the polarisation; also: potency is read from the fitted curve at half-maximal effect; % of control where 0% means no effect
GAA inhib = inhibitors of human lysosomal alpha-glucosidase. purified human GAA, 4-MU-alpha-glucoside fluorescence. Potency, µM (top dose mostly 76.9 µM), without a hit: top-dose activity change, negative = inhibition, usual class: inhibitors. 0.005% of 200,000 active. AID 1466. P10253;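 also: potency is read from the fitted curve at half-maximal effect; plate controls were uninhibited enzyme wells for no effect and no-enzyme background for full effect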
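qHTS format, compound range up to 77 uM. Human lysosomal enzyme at 4 nM, 400 uM 4-MU glucoside substrate, pH 5.0, 20 min room temperature; fluorescence after alkaline stop gives activity normalized to controls.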
GAA spleen mod = lysosomal alpha-glucosidase (human) modulation | P10253 | human spleen homogenate, 4-MU-alpha-glucoside fluorescence | Potency, µM (titrated, usually from 79.9 µM), inactives show top-dose activity change, negative = inhibition, most hits filed as inhibitors | 0.006% of 240,000 active;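 also: potency is read from the fitted curve at half-maximal effect; 0% = enzyme with vehicle and -100% = no enzyme basal signal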
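Enzyme source: human spleen homogenate, 1 ug/well. Buffer 50 mM citric acid/K phosphate pH 5.0, 0.01% Tween-20. 4-MU-alpha-glucoside 1 mM; 37 C x 40 min; NaOH/glycine stop; fluorescence.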
The depositor's hits bear a star; ? = inconclusive; · = no result shown; ! = repeats disagree; [ ] = another dose, or the depositor's remark. Unless noted, calls follow the shape of the dose curve; as a rule, active = well fitted curve in the direction sought with a large enough effect; inconclusive = small, poorly fitted or top-dose-only effect, or another doubt; inactive = no such curve, though single readings can be large; an effect the other way counts as inactive or inconclusive.

SMILES | MLL CXXC-DNA inh | Menin-MLL FL inh | GAA glycogen | Menin MLL FP TR | GAA inhib | GAA spleen mod
O=C1c2ccc(O)c(O)c2C(=O)c2c(O)ccc(O)c21 | · | · | · | · | · | -5%
O=C(NCC1CCCO1)NC1(C(F)(F)F)Oc2ccccc2O1 (stereo not given) | -10% | 3 | -19% | 10% | -2% | -2%
CNC(=S)N/N=C/c1ccc(-c2cccc(C(=O)O)c2)o1 | -5% | 3 | -24% | · | · | -13%
CCN(CC)c1ccc(NC(=S)NC(=O)c2cccs2)cc1 | -8% | -1 | 14µM* | ? | 7% | 5%
Cc1c(NC(=O)Nc2ccccc2C(F)(F)F)sc2nc3n(c(=O)c12)CCC(C)CC3 (stereo not given) | · | · | -4%[76.3 µM] | · | · | ·
N#Cc1sc2nc(-c3ccccc3)cc(C(F)(F)F)c2c1N | 6% | 4 | 7% | 18% | 6% | -13%
Cc1cc(O)c(N)c(C)c1Cl | 4% | -3 | 8.9µM* | 14% | 0% | 3%
CCOC(=O)Nc1ccc2c(c1)N(C(=O)CN(CC)CC)c1ccccc1CC2 | -1% | -8 | 8.9µM* | -2% | · | ·
Cc1cc(Nc2ccccc2)n(CCOC(=O)COc2ccccc2)n1 | -3% | 4 | 32µM* | ? | ? | -4%
CCOC(=O)CNc1c(-c2ccccc2)nc2ccc(Cl)cn12 | 1% | 3 | 4.5µM* | -1% | -2% | 0%
CCOC(=O)c1c(C)n(-c2ccc(C)cc2)c2ccc(O)c(CN(C)C)c12 | 9% | 5 | -3% | ? | 5% | 1%
CCOC(=O)N1CCN(c2ccc(Cl)cc2)CC1 | 5% | 2 | -2% | -12% | 0% | 2%
Oc1ccccc1Nc1nc(NCc2ccccc2)c2ccccc2n1 | 51% | 1 | 7.1µM* | ? | -13% | -1%
CCc1ccccc1NC(=O)c1ccc2c(O)c(S(=O)(=O)c3ccccc3)c(=O)[nH]c2c1 | · | · | 2%[76.3 µM] | · | · | ·
CCN(CC)c1ccc(NC(=O)CSc2nnc(C)c(=O)[nH]2)cc1 | · | · | 25µM* | · | · | ·
CC(C)c1ccc(CNc2ccc(N3CCOCC3)cc2)cc1 | 2% | -1 | 28µM* | -7% | -6% | -15%
CCS(=O)(=O)N1CCCc2cc(C(=O)Nc3cccc(C(C)=O)c3)ccc21 | · | · | 35µM* | · | · | ·
O=C1CC(c2ccccc2)Sc2ccccc2N1Cc1ccc(F)cc1 (stereo not given) | · | · | -15%[76.3 µM] | · | · | ·
COc1cccc(NC(=O)Cn2c(=O)n(Cc3ccc4c(c3)OCO4)c(=O)c3oc4ccccc4c32)c1 | · | · | 14%[76.3 µM] | · | · | ·
Cc1ccccc1NC(=O)CC1SC(=O)N(c2ccccc2)C1=O (stereo not given) | 21% | 6 | 25µM* | · | -10% | -7%
CN1c2cccc3cccc(c23)N(C)C1c1cccs1 | -9% | 5 | ? | ? | 1% | 3%
CN(CCO)S(=O)(=O)c1ccc2c(c1)C(=NNC(N)=O)c1cc(S(=O)(=O)N(C)CCO)ccc1-2 | -7% | -1 | -7% | · | · | -14%
COc1ccc(C(=O)/C=C/Nc2c(C)n(C)n(-c3ccccc3)c2=O)cc1OC | 5% | 7 | 3.1µM* | -21% | ? | 2%
N#Cc1nc(Cc2ccccc2)oc1NCc1ccccc1 | -1% | -1 | 50µM* | -10% | -4% | -5%
CC(=O)Nc1ccc(S(=O)(=O)Nc2nc3ccccc3nc2Nc2ccc(O)cc2)cc1 | -6% | 26 | 18µM* | · | · | 4%
SMILES | MLL CXXC-DNA inh | Menin-MLL FL inh | GAA glycogen | Menin MLL FP TR | GAA inhib | GAA spleen mod
CN1/C(=C\C(=O)COC(=O)c2ccc(O)c(O)c2)C(C)(C)c2ccccc21 | 4% | -1 | 10µM* | ? | 0% | -2%
CN1C(=O)C(=O)/C(=C(/O)c2ccc(Br)cc2)C1c1ccc(Cl)cc1 (stereo not given) | -3% | -2 | 1%[76.3 µM] | 18% | · | ·
O=C(Nc1ccc(OCc2cc(=O)n3c4c(sc3n2)CCCC4)cc1)c1ccccc1 | · | · | 14%[76.3 µM] | · | · | ·
CC(=O)Oc1ccc(-c2csnn2)cc1 | 1% | 0 | -8% | -11% | 1% | 9%
COc1cccc(-c2nc(N3CCNCC3)c3ccccc3n2)c1 | · | 1 | · | 13% | · | -2%
CCNc1nc(NCC)nc(N(C)N)n1 | -1% | 1 | 35µM* | · | -2% | 1%
CC(=O)/C(=N/Nc1cccc(Cl)c1)N1CCOCC1 | -5% | 2 | 14µM* | · | -2% | 2%
CCN1C(=O)CCCc2ccccc21 | 4% | -1 | -19% | -1% | 8% | -14%
O=C(c1ccc2ccccc2c1)N1CCN(c2ccc(O)cc2)CC1 | 1% | -4 | 18µM* | -7% | 5% | -1%
C(=N\Nc1nc2ccccc2[nH]1)/c1ccc2c(c1)OCCO2 | 20% | 19 | 13µM* | · | -9% | 1%
Oc1ccc(/C=N/Nc2cc(N3CCCC3)nc(N3CCCC3)n2)cc1 | ? | 0 | 25µM* | -22% | -11% | -10%
CC1=C(C(=O)N2CCCCC2)C(c2cccc(Cl)c2)n2c(nc3ccccc32)N1 (stereo not given) | · | · | 6%[76.3 µM] | · | · | ·
CC(=O)N1CCN(c2ccc(NCc3ccc(F)cc3)cc2)CC1 | -1% | 0 | ? | -9%[11.7 µM] | -4%[15.4 µM] | 1%
COc1ccc2c(c1)c(=O)c(S(=O)(=O)c1ccc(F)cc1)cn2Cc1ccccc1Cl | · | · | 2%[76.3 µM] | · | · | ·
Cc1ccc(N/C=C/C(=O)C(C)(C)C)c(O)c1 | 1% | -1 | 40µM* | -9% | 0% | -6%
COc1cc(NCc2ccc3nc(N)nc(N)c3c2C)cc(OC)c1OC | 12% | 0 | · | 25µM*! | · | 1%
Cc1ccc2occ(-c3cc(-c4ccc(F)cc4)nc4c3COc3ccc(F)cc3-4)c(=O)c2c1 | · | · | -9%[76.3 µM] | · | · | ·
O=C(COc1ccccc1F)Nc1ccc2nc(SCC(=O)N3CCOCC3)sc2c1 | · | · | -4%[76.3 µM] | · | · | ·
Cc1nc2nc(-c3ccc(Cl)cc3)cn2nc1C | -2% | -2 | 1% | · | ? | -10%
O=C(Oc1cccc2c(O)cccc12)c1ccccc1 | 53% | -1 | 28µM* | ? | -11% | -2%
OC[C@H]1OC(O)[C@@H](O)[C@@H](O)[C@H]1O (stereo not given in full) | · | ? | · | -1% | · | 11%
O=C(NNC(=O)c1cc(O)c(O)c(O)c1)NC1CCCCC1 | -7% | 4 | 7.9µM* | 14% | -6% | -10%

Source: PubChem BioAssay (National Center for Advancing Translational Sciences (NCATS))
